Among the test systems are SR leukemia; RPMI-8226 leukemia; OVCAR-8 ovarian; OVCAR-5 ovarian; OVCAR-4 ovarian; SK-OV-3 ovarian; IGROV1 ovarian; OVCAR-3 ovarian; HS 578T breast; NCI/ADR-RES ovarian.
Assay in all cases: NCI-60 one-dose screen, 48 h (100 = growth as untreated, 0 = no growth, -100 = all killed)
Common to all, as to conditions: 10 µM unless noted

About 83,000 compounds went through this panel and 20% of them were active in at least one assay; those are over-represented in the sample as a whole.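 Negative percent growth values reflect cell death: -40 means 40% of the cells present at the start died, and -100 means all died.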 Values without a mark were called inactive. Calls of active or inactive are those of the source. The calls were made as follows: active = growth percent below 10; inactive = the rest.

The text below walks through data of PubChem BioAssay (NCI).

With `CC(=O)OCC(=O)[C@@]1(O)CC[C@H]2[C@@H]3CC(=C(Br)Br)C4=CC(=O)CC[C@]4(C)[C@H]3C(=O)C[C@@]21C`, the growth is 115% in the assay with SR leukemia; 87% with RPMI-8226 leukemia; 92.9% in the assay on OVCAR-8 ovarian; 102% in the assay on OVCAR-5 ovarian; 96.1% in the assay with OVCAR-4 ovarian; 72.9% in the assay on SK-OV-3 ovarian. In addition, the growth is 96% with IGROV1 ovarian, 98.6% in the assay with OVCAR-3 ovarian, 90.8% with HS 578T breast and 89.5% with NCI/ADR-RES ovarian.

As for `C=Cc1cc[n+](CCCCCCCCCCCC)cc1`, the growth in the assay with SR leukemia is 97.2%; in the assay on RPMI-8226 leukemia, 104%; with OVCAR-8 ovarian, 112%; in the assay on OVCAR-5 ovarian, 108%; with OVCAR-4 ovarian, 133%; in the assay on SK-OV-3 ovarian, 144%. Further, the growth is 104% in the assay on IGROV1 ovarian, 110% in the assay on OVCAR-3 ovarian, 108% with HS 578T breast and 106% with NCI/ADR-RES ovarian.

Regarding `CS(=O)(=O)c1ccc(-c2cc(-c3nnc(SCC(=O)Nc4ccc(C(=O)/C=C/c5ccc(Cl)cc5)cc4)n3-c3ccccc3)c3ccccc3n2)cc1`, the growth in the assay with SR leukemia is 94.1%; in the assay on RPMI-8226 leukemia it was 74.2%; in the assay with OVCAR-8 ovarian, 86.1%; in the assay on OVCAR-5 ovarian it was 95.1%; in the assay on OVCAR-4 ovarian, 102%; in the assay with SK-OV-3 ovarian, 110%. Further, the growth with IGROV1 ovarian was 91.9%; in the assay with OVCAR-3 ovarian, 102%; in the assay with HS 578T breast, 89.5%; in the assay on NCI/ADR-RES ovarian, 94.6%.

On to `COc1ccc2c(Nc3ccc(NS(C)(=O)=O)cc3)c3ccccc3nc2c1`, for which the growth in the assay with SR leukemia is -11.6% (active); in the assay on RPMI-8226 leukemia, 1.1% (active); with OVCAR-8 ovarian it was 8% (active); with OVCAR-5 ovarian, 4.43% (active); in the assay on OVCAR-4 ovarian, 11.8%; in the assay on SK-OV-3 ovarian it was 20.5%. Moreover, the growth in the assay on IGROV1 ovarian was 3.52% (active); in the assay with OVCAR-3 ovarian it was -22.3% (active); with HS 578T breast, -17.1% (active); in the assay with NCI/ADR-RES ovarian, 32.7%.

As for `C=C(C)[C@@H]1CC[C@]2(C(=O)O)CC[C@]3(C)[C@H](CC[C@@H]4[C@@]5(C)C[C@@H](CC#Cc6ccc(Br)cc6)C(=O)C(C)(C)[C@@H]5CC[C@]43C)[C@@H]12`, the growth in the assay on SR leukemia is 55.2%; in the assay with RPMI-8226 leukemia, 33.4%; with OVCAR-8 ovarian, 35.6%; in the assay on OVCAR-5 ovarian, 73.8%; with OVCAR-4 ovarian, 30.3%; in the assay on SK-OV-3 ovarian, 50.5%. Besides, the growth is 58.6% with IGROV1 ovarian, 51.4% in the assay on OVCAR-3 ovarian, 59% in the assay with HS 578T breast and 76.4% with NCI/ADR-RES ovarian.

As to `COc1cccc(-c2nc3occn3c2-c2ccnc(NCCCNS(=O)(=O)c3cccc(F)c3)n2)c1`, the growth in the assay on SR leukemia was 107%; in the assay with RPMI-8226 leukemia, 68.1%; in the assay on OVCAR-8 ovarian, 72.2%; in the assay on OVCAR-5 ovarian it was 135%; with OVCAR-4 ovarian, 71.9%; in the assay with SK-OV-3 ovarian, 86.3%. Besides, the growth in the assay on IGROV1 ovarian is 89%; with OVCAR-3 ovarian, 88.1%; with HS 578T breast it was 92.6%; in the assay on NCI/ADR-RES ovarian, 85.8%.

In the case of `CCCCCCCCCCCC(=O)C(CCCCCCCCCC)C(=O)Nc1ccccc1` (stereo not given), the growth is 99.7% with SR leukemia; 99.2% in the assay on RPMI-8226 leukemia; 103% in the assay with OVCAR-8 ovarian; 101% in the assay with OVCAR-5 ovarian; 102% in the assay on OVCAR-4 ovarian; 108% in the assay on SK-OV-3 ovarian. For the same molecule, the growth in the assay on IGROV1 ovarian was 89.2%; in the assay on OVCAR-3 ovarian, 112%; in the assay with HS 578T breast it was 96.8%; in the assay with NCI/ADR-RES ovarian it was 102%.

Turning to `CN1CCN(c2ccc3nc(-c4cc(C(C)(C)C)c(O)c(C(C)(C)C)c4)[nH]c3c2)CC1`, the growth in the assay on SR leukemia is -14.5% (active); with RPMI-8226 leukemia it was -24.2% (active); in the assay on OVCAR-8 ovarian, 94.1%; in the assay on OVCAR-5 ovarian it was 91.6%; in the assay with OVCAR-4 ovarian, 75.9%; in the assay on SK-OV-3 ovarian, 83.9%. Also, the growth was 88% in the assay with IGROV1 ovarian, 74.4% in the assay with OVCAR-3 ovarian, 71.9% in the assay with HS 578T breast and 86.8% in the assay with NCI/ADR-RES ovarian.

For the molecule `Nc1c(C(=O)Nc2cccc3ccncc23)sc2nc3c(cc12)C(=O)CCC3`, the growth is 33.3% in the assay with SR leukemia; 64.6% in the assay on RPMI-8226 leukemia; 68.1% in the assay on OVCAR-8 ovarian; 68.5% in the assay on OVCAR-5 ovarian; 80.7% in the assay on OVCAR-4 ovarian; 35.3% in the assay on SK-OV-3 ovarian. The growth is 57.8% in the assay on IGROV1 ovarian, 3.84% (active) in the assay on OVCAR-3 ovarian, 21.3% with HS 578T breast and 68.4% with NCI/ADR-RES ovarian.

Take `COc1cc2ncnc(Nc3ccc(C(=O)/C=C/c4ccc(C(F)(F)F)cc4F)cc3)c2cc1OC`: the growth was 63.4% in the assay with SR leukemia; 12.8% with RPMI-8226 leukemia; 101% in the assay with OVCAR-8 ovarian; 103% in the assay with OVCAR-5 ovarian; 105% in the assay on OVCAR-4 ovarian; 123% in the assay on SK-OV-3 ovarian. Besides, the growth in the assay with IGROV1 ovarian is 94.2%; in the assay with OVCAR-3 ovarian it was 101%; in the assay with HS 578T breast, 66.8%; in the assay with NCI/ADR-RES ovarian, 102%.

Take `COc1ccc(C(=O)c2cc3c(N)c(C(=O)Nc4cccc5ccccc45)sc3nc2C)cc1`: the growth in the assay on SR leukemia was -11.9% (active); in the assay with RPMI-8226 leukemia it was 5.61% (active); with OVCAR-8 ovarian it was -5.04% (active); in the assay with OVCAR-5 ovarian, 39.9%; in the assay on OVCAR-4 ovarian, 37.2%; in the assay on SK-OV-3 ovarian, 32%. Besides, the growth in the assay with IGROV1 ovarian is 23.8%; with OVCAR-3 ovarian, -7.2% (active); in the assay with HS 578T breast, 11.3%; with NCI/ADR-RES ovarian, 8.37% (active).

Turning to `COc1cc(COC(=O)CCCCC[P+](c2ccccc2)(c2ccccc2)c2ccccc2)c(OC)c2c1OCO2`, the growth in the assay with SR leukemia was 0.217% (active); in the assay with RPMI-8226 leukemia, -23.1% (active); with OVCAR-8 ovarian it was 64.4%; with OVCAR-5 ovarian it was 76.9%; in the assay on OVCAR-4 ovarian, 41.2%; in the assay with SK-OV-3 ovarian, 76.6%. The growth in the assay with IGROV1 ovarian is 28.6%; with OVCAR-3 ovarian it was 48.7%; in the assay on HS 578T breast, 70.8%; in the assay with NCI/ADR-RES ovarian it was 104%.

Take `COc1ccc2c(/C=C3/C(=O)NC(=S)NC3C)cc(=O)oc2c1` (stereo not given): the growth is 96.6% in the assay on SR leukemia; 117% with RPMI-8226 leukemia; 91.6% with OVCAR-8 ovarian; 94.1% with OVCAR-5 ovarian; 100% in the assay with OVCAR-4 ovarian; 100% in the assay with SK-OV-3 ovarian. Besides, the growth with IGROV1 ovarian is 96.2%; with OVCAR-3 ovarian, 101%; in the assay on HS 578T breast, 100%; in the assay with NCI/ADR-RES ovarian, 99%.

As to `O=C1C(=O)c2c(nc3ncccn23)-c2ccccc21`, the growth in the assay on SR leukemia was -14.8% (active); in the assay with RPMI-8226 leukemia, -25.3% (active); in the assay on OVCAR-8 ovarian, -60.7% (active); in the assay on OVCAR-5 ovarian it was -88.1% (active); in the assay with OVCAR-4 ovarian, -96.2% (active); in the assay with SK-OV-3 ovarian, -97.9% (active). Moreover, the growth in the assay with IGROV1 ovarian was -58.5% (active); in the assay with OVCAR-3 ovarian, -50.2% (active); in the assay with HS 578T breast, -18.7% (active); in the assay with NCI/ADR-RES ovarian, -32.8% (active).
